Activity calls are given as the source filed them. Rule for the calls: active = hit-call score of the fitted dose curve at least 0.9, where 1 is the maximum; inactive = score below 0.9.

A short description of this assay: BSK_KF3CT_SRB: Viability Assessment in the BioMAP Diversity Plus: KF3CT Assay (AID 2283069).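 Note: fitted for both signal gain and loss against DMSO baseline.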 Conditions: primary human keratinocytes with fibroblasts. The procedure:
BSK_KF3CT is a cell-based, multiplexed-readout assay that uses keratinocytes and foreskin fibroblasts, a human skin primary cell co-culture, with measurements taken at 24 hours after chemical dosing in a 96-well plate.BSK_KF3CT_SRB is an assay component measured in the BSK_KF3CT assay. It measures 0.1% sulforhodamine related to cell death using Sulforhodamine staining technology.Data from the assay component BSK_KF3CT_SRB was analyzed into 1 assay endpoint. This assay endpoint, BSK_KF3CT_SRB, was analyzed with bidirectional fitting relative to DMSO as the negative control and baseline of activity. Using a type of viability reporter, gain or loss-of-signal activity can be used to understand changes in the signaling. Furthermore, this assay endpoint can be referred to as a primary readout, because this assay has produced multiple assay endpoints where this one serves a signaling function. To generalize the intended target to other relatable targets, this assay endpoint is annotated to the cell morphology intended target family, where the subfamily is cell conformation.
The levels of cell surface (or secreted, indicated by the prefix "s") biomarker endpoints were measured by ELISA. Overt cytotoxicity to cells in confluent adherent cultures (all systems other than the BT system) was assessed by measuring total protein levels using sulforhodamine B (SRB) staining in parallel cultures at the time of biomarker measurements, indicated as SRB endpoints. For proliferation assays for adherent cell types, individual cell types are cultured at sub-confluence and relative cell numbers quantified by SRB staining at time points optimized for each system (48 h: 3C and CASM3C systems; 72 h: BT and HDF3CGF systems; 96 h: SAg system). SRB was performed by staining cells with 0.1% SRB after fixation with 10% TCA and reading wells at 560 nm.Viability and proliferation of PBMC (T cells) was quantified by Alamar Blue reduction for the SAg and BT systems. For PBMC viability (referred to as PBMC Cytotoxicity within the assay endpoint names), cells were plated (75,000/well in a 96-well plate) and then chemical samples added for 1 h before addition of activators, SEB and TSST-1 (20 ng/mL final concentration each). Cells were incubated for 90 h. Then, Alamar Blue (20 uL/well) (Invitrogen, Cat DAL1100) was added for 6 h, and the plates were read with a fluorescence microplate reader at 546/580 nm (excitation/emission). For PBMC proliferation, cells were plated and activated as above but incubated for only 16 h prior to addition of Alamar Blue. Plates were read after 6 h.
Regarding `COP(N)(=S)OC`, the outcome was inactive.
As to `OCC1CO1` (stereo not given), the result was inactive.
Turning to `O=P(OCC(Br)CBr)(OCC(Br)CBr)OCC(Br)CBr` (stereo not given), the outcome was inactive.
Consider `CCOP(=S)(OCC)SCS(=O)(=O)CC`, for which the result was inactive.
Consider `COC(=O)C(F)(F)C(F)(F)OC(F)(C(F)(F)F)C(F)(F)OC(F)=C(F)F` (stereo not given), for which the outcome was inactive.
`NC(=O)C(F)(F)C(F)(F)F`: the outcome was inactive.
As for `CCOC(=O)c1ccccc1C(=O)OCC`, the result was inactive.
The same measure, in the same setting: the entry for `c1nc[nH]n1` is “inactive”; for `CCOS(=O)(=O)OCC` it is “inactive”; for `O=C(O)C(F)(F)OC(F)(F)C(F)(F)OC(F)(F)C(=O)O` it is “inactive”.
With `ClC(Cl)c1ccccc1`, the result was inactive.
For `CCOc1ccc(C(C)(C)COCc2cccc(Oc3ccccc3)c2)cc1`, the result was inactive.
The same measure, in the same setting: the entry for `Cc1ccc(O)cc1C` is “inactive”; for `CCOP(=S)(OCC)SCSCC` it is “inactive”.
As for `c1cc2c3c(cccc3c1)CC2`, the result was inactive.
On to `COP(=O)(O)OC`, for which the result was inactive.
Turning to `CN(C)C(=O)Cl`, the outcome was inactive.
Take `[N-]=[N+]=[N-]`: the result was inactive.
As to `Nc1ccc(Cl)cc1`, the outcome was inactive.
For `Cc1c([N+](=O)[O-])cc2c(c1[N+](=O)[O-])C(C)(C)CC2(C)C`, the outcome was inactive.
Turning to `Nc1ccc([N+](=O)[O-])cc1Cl`, the outcome was inactive.
Turning to `CC(C)(C)c1ccccc1OP(=O)(Oc1ccccc1)Oc1ccccc1`, the outcome was inactive.
For the molecule `C=CC(=O)OCC(F)(F)C(F)F`, the result was inactive.
As for `ClC(Cl)(Cl)c1ccccc1`, the result was inactive.
On the same count and under the same terms, the entry for `CCOP(=S)(OCC)SCn1nnc2ccccc2c1=O` is “inactive”; for `CC(C)(C)OOC(C)(C)C` it is “inactive”.
For `CCOP(=S)(OCC)SCSc1ccc(Cl)cc1`, the outcome was inactive.
In the case of `CCCN(CCC)c1c([N+](=O)[O-])cc(C(C)C)cc1[N+](=O)[O-]`, the outcome was inactive.
Regarding `C=CC(=O)OCC(CC)(COC(=O)C=C)COC(=O)C=C`, the AC50 – broadly, the midpoint of the concentration-response curve, whichever way the signal moves – is 3.15 µM (active).
Consider `N#Cc1c(-c2ccc(Cl)cc2)[nH]c(C(F)(F)F)c1Br`, for which the outcome was inactive.
Turning to `CSC(C)(C)C=NO`, the outcome was inactive.
As to `ClC(Cl)=C(c1ccc(Cl)cc1)c1ccccc1Cl`, the concentration at half-maximal activity (AC50) was 6.86 µM (active).
In the case of `O=[N+]([O-])c1ccc(Cl)c(Cl)c1`, the result was inactive.
In the case of `O=P1(N(CCCl)CCCl)NCCCO1` (stereo not given), the result was inactive.
`Cc1ccc([N+](=O)[O-])cc1C`: the result was inactive.
Regarding `CC(O)C(F)(F)C(F)(F)F` (stereo not given), the result was inactive.
On to `Cc1cccc(N)c1`, for which the result was inactive.
Turning to `O=C(O)C(F)(OC(F)(F)C(F)(F)C(F)(F)F)C(F)(F)F` (stereo not given), the outcome was inactive.
Still for that read-out and setting: the value for `c1ccc2c(c1)sc1ccccc12` was “inactive”.
As for `CCOP(=S)(NC(C)C)Oc1ccccc1C(=O)OC(C)C` (stereo not given), the outcome was inactive.

Values taken from PubChem BioAssay (EPA / NIEHS).
